Hits are enriched below; roughly 7.4% of the tested compounds scored in any of these assays.
Luciferase inh: Photinus pyralis luciferase inhibition; purified P. pyralis luciferase, luminescence, biochemical; Potency, µM (doses to about 115 µM), most hits filed as inhibitors; 2.5% of 76,000 active; AID 1347043; further: nearly all actives have a fitted effect of over 65% in size
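Inhibitors were tested against purified firefly luciferase in a biochemical, low-substrate format (both substrates at 10uM) and luminescence measured with a CCD imager.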
HEK293 viab: reduces viability of HEK-293 SNCA reporter cells. 0.12% of 150,000 active. HEK-293-SNCA-luc viability, GF-AFC fluorescence, 24 h. Potency, µM (titrated, usually from 57.1 µM), actives largely listed as cytotoxic; further: nearly all actives have a fitted effect of over 30% in size
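HEK-293-SNCA-luc cells (1500/well) plated 24 h, then exposed 24 h to a dilution series; GF-AFC added 30 min at 37C, fluorescence 405/540 nm; normalised to medium-only and DMSO wells, Hill fit.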
SNCA expr inh: SNCA gene expression inhibition. 0.17% of 140,000 active. Potency, µM (top dose mostly 57.2 µM), actives largely listed as inhibitors. AID 1671194. HEK-293 SNCA-luciferase knock-in, luminescence, 24 h; further: nearly all actives have a fitted effect of over 45% in size
3T3 cytotox: cytotoxic compounds in NIH 3T3 cells. NIH 3T3 viability, CellTiter-Glo ATP luminescence, 48-72 h. Potency, µM (titrated, usually from 96.7 µM), usual class: inhibitors. 4.3% of 94,000 active. AID 1345082; further: nearly all actives have a fitted effect of over 55% in size
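Luminescent ATP readout (CellTiter-Glo, 10 min RT) after 48 or 72 hr compound exposure of NIH 3T3 cells seeded at 400 cells/well in 1536-well format; quantitative HTS.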
hNpr1 antagonist: blocks ANP-stimulated signaling of human Npr1 receptor. P16066. HEK293 hNpr1 GloSensor cGMP, ANP-stimulated luminescence. Potency, µM (top dose mostly 46.3 µM), actives largely listed as inhibitors. 1.6% of 76,000 active; calls by dose curve; further: nearly all actives have a fitted effect of over 60% in size
Target sequence (P16066 whole entry, looked up): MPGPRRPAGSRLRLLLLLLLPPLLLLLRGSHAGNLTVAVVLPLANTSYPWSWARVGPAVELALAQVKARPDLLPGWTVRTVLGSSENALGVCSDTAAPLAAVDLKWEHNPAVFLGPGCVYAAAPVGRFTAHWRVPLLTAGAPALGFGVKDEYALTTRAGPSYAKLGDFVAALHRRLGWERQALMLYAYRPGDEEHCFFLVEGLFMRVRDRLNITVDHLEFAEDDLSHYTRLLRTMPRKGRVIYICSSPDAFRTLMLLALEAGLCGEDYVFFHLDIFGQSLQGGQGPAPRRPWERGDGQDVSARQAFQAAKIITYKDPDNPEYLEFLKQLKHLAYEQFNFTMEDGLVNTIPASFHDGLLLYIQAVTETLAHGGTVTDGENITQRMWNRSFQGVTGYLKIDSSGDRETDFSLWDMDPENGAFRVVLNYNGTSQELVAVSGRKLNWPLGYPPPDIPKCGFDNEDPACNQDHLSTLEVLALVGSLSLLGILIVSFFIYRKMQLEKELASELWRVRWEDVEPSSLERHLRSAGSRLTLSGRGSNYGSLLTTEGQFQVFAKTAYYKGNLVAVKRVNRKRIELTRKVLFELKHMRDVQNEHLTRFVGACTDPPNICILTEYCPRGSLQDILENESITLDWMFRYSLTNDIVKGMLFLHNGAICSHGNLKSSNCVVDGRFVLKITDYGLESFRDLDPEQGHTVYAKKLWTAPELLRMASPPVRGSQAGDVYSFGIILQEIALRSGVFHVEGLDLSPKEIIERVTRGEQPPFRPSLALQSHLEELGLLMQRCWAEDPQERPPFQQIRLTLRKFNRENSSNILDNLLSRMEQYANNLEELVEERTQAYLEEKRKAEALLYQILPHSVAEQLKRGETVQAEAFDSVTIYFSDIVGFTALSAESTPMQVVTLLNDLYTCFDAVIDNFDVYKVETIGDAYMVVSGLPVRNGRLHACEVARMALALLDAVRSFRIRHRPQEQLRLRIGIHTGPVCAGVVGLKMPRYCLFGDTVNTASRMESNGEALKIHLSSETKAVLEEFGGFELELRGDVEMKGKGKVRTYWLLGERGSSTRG
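Compound pre-incubated 30 min at room temperature on GloSensor-loaded HEK293 cells stably carrying hNpr1 and the pGS-40F cGMP biosensor. Stimulation uses hNppA at 0.1 nM final; luminescence is taken at baseline and 20 min post-agonist.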
HEK293 tox: cytotoxic compounds in HEK 293 cells; 6.6% of 94,000 active; HEK 293 viability, ATP luminescence (CellTiter-Glo), 48-72 h; Potency, µM (series often up to 115 µM), most hits filed as inhibitors; further: nearly all actives have a fitted effect of over 60% in size
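Viability of HEK 293 cells, plated at 250 cells/well, was judged by cellular ATP after compound treatment for 48 or 72 hr. Luminescence was imaged 10 min after CellTiter-Glo addition at room temperature.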
Each line names hits and unclear results; the compound was inactive in the other large screens. Unless noted, the call rests on the fitted dose curve; in most records, active means well fitted curve in the direction sought with a large enough effect; inconclusive means small, poorly fitted or top-dose-only effect, or another doubt; inactive means no such curve, though single readings can be large; an effect the other way counts as inactive or inconclusive.

COCCCNC(=O)C1CCCCN1Cc1ccc(-c2ccsc2)cc1 (stereo not given)	3T3 cytotox inconclusive, HEK293 tox inconclusive (no result: Luciferase inh, hNpr1 antagonist)
CCc1nc2nccc(-c3cc(OC)c(OC)c(OC)c3)n2n1	3T3 cytotox inconclusive
O=C(Cc1c[nH]c2ncc(-c3cccc(O)c3)cc12)N1CCOCC1	SNCA expr inh inconclusive, 3T3 cytotox inconclusive, HEK293 tox inconclusive
O=C(NC1Cc2ccccc2C1)c1ccc2nnc(C3CCOCC3)n2c1	none (no result: Luciferase inh, HEK293 viab, SNCA expr inh, hNpr1 antagonist)
COc1ccc(-n2c(=O)c(C(=O)NCc3ccccc3F)nc3cccnc32)cc1	none (no result: Luciferase inh, hNpr1 antagonist)
O=C(Nc1ccc(Cl)cc1)N1CCCC(C(=O)N2CCC(N3Cc4cccn4C3=O)CC2)C1 (stereo not given)	3T3 cytotox inconclusive, HEK293 tox inconclusive (no result: Luciferase inh, hNpr1 antagonist)
COc1cccc(-c2ccc(C(=O)N3CCC(NC(=O)Cc4cccc(Cl)c4)CC3)cc2)c1	3T3 cytotox inconclusive, HEK293 tox 25µM (no result: Luciferase inh, hNpr1 antagonist)
c1ccc(CN2CCNc3cc(-c4ccoc4)ncc3C2)cc1	Luciferase inh inconclusive, 3T3 cytotox inconclusive, HEK293 tox inconclusive
O=C(NC1CCN(c2nccc(Nc3ccccc3Cl)n2)CC1)c1ccc(F)cc1	3T3 cytotox inconclusive, HEK293 tox inconclusive (no result: Luciferase inh, hNpr1 antagonist)
CC(=O)N1CCNc2cc(-c3ccc(Oc4ccccc4)cc3)ncc2C1	Luciferase inh 20µM, 3T3 cytotox inconclusive, HEK293 tox 70.8µM
COc1cccc(CNC(=O)c2cn3cc(-c4cccnc4)sc3n2)c1	3T3 cytotox inconclusive (no result: Luciferase inh, hNpr1 antagonist)
N#Cc1ccc(C(=O)N2CCC(Cc3nc(C4CC4)n[nH]3)C2)cc1 (stereo not given)	3T3 cytotox inconclusive (no result: Luciferase inh, hNpr1 antagonist)
Cc1ccc(-c2cc(C(=O)NCc3cccs3)c3cnn(C)c3n2)c(C)c1	3T3 cytotox inconclusive, HEK293 tox inconclusive (no result: Luciferase inh, hNpr1 antagonist)
COC1CN(C2CCN(C(=O)c3ccncc3)CC2)C12CCOCC2 (stereo not given)	none (no result: Luciferase inh, hNpr1 antagonist)
OCCc1ccc(Nc2cnc3ccc(-c4ccc(F)cc4)nn23)cc1	3T3 cytotox inconclusive, HEK293 tox inconclusive
CCS(=O)(=O)N1CCCCCCNC(=O)[C@@H]2C[C@@H](C(=O)NCCc3c[nH]c4ccccc34)C[C@@H]21	HEK293 tox 35.5µM
Cc1nn(-c2ccccc2)c2c1C(C(C)C)N(C1CCN(C(=O)c3ccccc3F)C1)C2=O (stereo not given)	3T3 cytotox inconclusive, HEK293 tox 79µM (no result: Luciferase inh, HEK293 viab, SNCA expr inh, hNpr1 antagonist)
COc1ccc(NC(=O)C2CCc3nnc(CN[S+](C)(=O)[O-])n32)cc1 (stereo not given)	none (no result: Luciferase inh, hNpr1 antagonist)
COc1cccc(-c2ccc3ncn(-c4ccc(F)cc4F)c(=O)c3n2)c1	Luciferase inh inconclusive, 3T3 cytotox 50µM, HEK293 tox inconclusive
O=C(NC1CCCCC1)C1CCN(C(=O)c2ncn3c2COC(c2ccc(Cl)cc2)C3)CC1 (stereo not given)	Luciferase inh inconclusive, HEK293 viab inconclusive
COc1ccc(-c2cc(-c3c(C)noc3C)c3cncn3c2)cn1	SNCA expr inh inconclusive, 3T3 cytotox 50.1µM, HEK293 tox inconclusive
Cc1ccccc1N(C)C1CN(C(=O)c2ccccn2)C1	3T3 cytotox inconclusive, HEK293 tox 79.4µM (no result: Luciferase inh, hNpr1 antagonist)
O=C(NCc1ccc(C(F)(F)F)cc1)C1CCCN1C(=O)c1cccc(-c2ccccn2)c1 (stereo not given)	HEK293 tox inconclusive (no result: Luciferase inh, hNpr1 antagonist)
CC(C)(C)C(Cn1ccnc1)NC(=O)c1cc(COc2ccc3c(c2)CCCC3)on1 (stereo not given)	Luciferase inh inconclusive, SNCA expr inh inconclusive, 3T3 cytotox 20µM, HEK293 tox 25µM
CCN1c2cc(C(=O)Nc3ccc(C(F)(F)F)cc3)ccc2C(=O)N2CCCCC21 (stereo not given)	HEK293 viab inconclusive, 3T3 cytotox inconclusive, HEK293 tox inconclusive
Clc1ccc(-c2cnc3n2C[C@H](CNCc2cccnc2)OC3)cc1	3T3 cytotox inconclusive, HEK293 tox inconclusive
CCN1C[C@H]2CN(C)c3ccccc3[C@@H]2N(C(=O)c2ccc(C)cc2)CCC1=O	3T3 cytotox inconclusive, HEK293 tox inconclusive (no result: Luciferase inh, hNpr1 antagonist)
Cc1nnc(-c2cc(-c3ccc(CO)cc3)ccn2)n1Cc1ccccc1	3T3 cytotox inconclusive, HEK293 tox inconclusive
CC(=O)N1CCC(Nc2ncccc2-c2cc(-c3ccccc3)nc3c(C)noc23)CC1	3T3 cytotox inconclusive, HEK293 tox 100µM
O=C1CCN(C[C@@H](O)COCc2ccccc2)c2ccc(F)cc2CN1Cc1ccccc1	3T3 cytotox inconclusive, HEK293 tox 44.7µM (no result: Luciferase inh, HEK293 viab, SNCA expr inh, hNpr1 antagonist)
Clc1cc(NC2CCCCCC2)n2nccc2n1	3T3 cytotox inconclusive, HEK293 tox 89.1µM
O=C(NCc1ccc(F)cc1)c1nc2sccn2c1-c1ccc(C(F)(F)F)cc1	SNCA expr inh inconclusive, 3T3 cytotox 14µM, HEK293 tox inconclusive (no result: Luciferase inh, hNpr1 antagonist)
O=C(NCCc1ccc(F)cc1)c1cc(-c2cccs2)c2cccn2n1	3T3 cytotox inconclusive, HEK293 tox inconclusive (no result: Luciferase inh, hNpr1 antagonist)
CN(Cc1cccnc1)c1ccc2ncc(Nc3ccc(F)cc3)n2n1	3T3 cytotox inconclusive, hNpr1 antagonist inconclusive, HEK293 tox 79µM
COc1cccc(-c2cc(C3CCN(C(=O)Nc4ccc5c(c4)OCCO5)CC3)[nH]n2)c1	Luciferase inh 25.1µM, 3T3 cytotox 39.8µM, hNpr1 antagonist inconclusive, HEK293 tox inconclusive
NC(=O)C1CCCN(Cc2ccc(-c3cnc4c(OCc5ccccc5)nccn34)cc2)C1 (stereo not given)	Luciferase inh 44.7µM, 3T3 cytotox 39.8µM, HEK293 tox 44.7µM
COc1ccc(CCNC(=O)c2c(C)noc2-c2ccc(OC(F)(F)F)cc2)cc1	HEK293 tox 50µM
Cc1nn(-c2ccccc2)c2c1C(C(C)C)N(C1CCN(C(=O)C3CCCC3)C1)C2=O (stereo not given)	3T3 cytotox 20µM, HEK293 tox inconclusive (no result: Luciferase inh, HEK293 viab, SNCA expr inh, hNpr1 antagonist)
CNc1nccc(N2CCC(CC(=O)N3CCN(c4cccc(OC)c4)CC3)CC2)n1	3T3 cytotox inconclusive, hNpr1 antagonist inconclusive, HEK293 tox 25µM
O=C(NC1CCCC1)N1CC(Oc2cccc(-c3nc(-c4ccccc4)no3)c2)C1	3T3 cytotox inconclusive, HEK293 tox inconclusive
O=C(NC1CC1)c1nc2cccnc2n(CCc2ccccc2)c1=O	SNCA expr inh inconclusive, HEK293 tox 56.2µM (no result: Luciferase inh, hNpr1 antagonist)
COCc1ccc2c(c1)c(OC(C)(C)C(=O)NCc1ccncc1)nn2Cc1ccccc1	3T3 cytotox 28µM
Cc1cc(C)c(CNC(=O)c2nc(-c3ccc(CN(C)C)cc3)cc3[nH]ccc23)c(=O)[nH]1	Luciferase inh inconclusive, 3T3 cytotox 100µM, HEK293 tox inconclusive
CC[C@H]1CN(C(=O)c2ccc(F)cc2)CC[C@H]1CC(=O)Nc1nccs1	3T3 cytotox inconclusive, HEK293 tox inconclusive
COc1ccccc1-c1cc(C(=O)NCCCc2ccccc2)nn2cnnc12	SNCA expr inh inconclusive, 3T3 cytotox inconclusive, HEK293 tox inconclusive (no result: Luciferase inh, hNpr1 antagonist)
Cc1nn(-c2ccccc2)c2c1C(C(C)C)N(C1CCN(C(=O)Nc3ccccc3)C1)C2=O (stereo not given)	3T3 cytotox inconclusive (no result: Luciferase inh, HEK293 viab, SNCA expr inh, hNpr1 antagonist)

Screens as filed in PubChem BioAssay.
